Reference: PubChem BioAssay (NCI)
This is part of a sample that, as a whole, favours compounds with a hit. Of some 83,000 tested, about 20% had one in any assay.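 Negative percent growth values reflect cell death: -40 means 40% of the cells present at the start died, and -100 means all died.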 Active and inactive are the calls of the source. Rule for the calls: active = growth percent below 10; inactive = the rest.

Tests used:
Experiment in all cases: NCI-60 one-dose screen, 48 h (100 = growth as untreated, 0 = no growth, -100 = all killed)
Settings in all cases: 10 µM unless noted
[1] = test system: SR leukemia
[2] = test system: RPMI-8226 leukemia
[3] = test system: OVCAR-8 ovarian
[4] = test system: OVCAR-5 ovarian
[5] = test system: OVCAR-4 ovarian
[6] = test system: SK-OV-3 ovarian
[7] = test system: IGROV1 ovarian
[8] = test system: OVCAR-3 ovarian
[9] = test system: HS 578T breast
[10] = test system: NCI/ADR-RES ovarian
[11] = test system: T-47D breast
[12] = test system: BT-549 breast
[13] = test system: MDA-MB-435 melanoma
[14] = test system: SW-620 colon
[15] = test system: MCF7 breast
[16] = test system: HCT-116 colon
[17] = test system: HCC-2998 colon
[18] = test system: KM12 colon

Measured: growth

CC(C)CCC[C@@H](C)C1CCC2C3CCC4=C/C(=N/OCCN(C)C)CC[C@]4(C)C3CC[C@@]21C (stereo partly drawn)
inactive: [1] 62.2% | [2] 78.4% | [3] 104% | [4] 83.9% | [5] 88.5% | [6] 93.8% | [7] 48.9% | [8] 89.5% | [9] 83.8% | [10] 89.6% | [11] 87.4% | [12] 90.5% | [13] 102% | [14] 91.1% | [15] 91.9% | [16] 83.9% | [17] 80.8% | [18] 87.4%

COc1ccc(-c2cn(-c3ccc(Cl)cc3)c(SCC(=O)c3ccc([N+](=O)[O-])cc3)n2)cc1
inactive: [1] 90.1% | [2] 97.2% | [3] 51.8% | [4] 90.5% | [5] 38.7% | [6] 85.2% | [7] 83% | [8] 106% | [9] 41% | [10] 79.5% | [11] 83.4% | [12] 89.7% | [13] 79.5% | [14] 86.1% | [15] 82.4% | [16] 74.6% | [17] 103% | [18] 94.8%

O=C(CSc1nc2ccc([N+](=O)[O-])cc2[nH]1)Nc1ccc(Br)cc1
inactive: [1] 22.9% | [3] 52.5% | [4] 85.7% | [5] 34.4% | [6] 44.7% | [7] 63.8% | [8] 39.3% | [9] 78.7% | [10] 59.3% | [12] 50.4% | [13] 46.5% | [14] 74.5% | [15] 64.5% | [16] 28.2% | [17] 79.6% | [18] 56.2%
active: [2] 6.95% | [11] 8.75%

COc1cc(C(=O)/C=C/c2c(-c3cccs3)nc3ccccn23)cc(OC)c1OC
inactive: [1] 13.8% | [4] 18.4% | [5] 13.1% | [7] 13.1% | [11] 18.2% | [13] 11% | [17] 17.1%
active: [2] -9.49% | [3] 9.84% | [6] 3.6% | [8] -36.5% | [9] -1.24% | [10] -15.6% | [12] -16.9% | [14] 4.78% | [15] 7.96% | [16] -5.59% | [18] -25.6%

COc1ccc(/C=C/C(=O)c2cc3c(N)c(C(=O)Nc4ccc(OC)cc4)sc3nc2C)cc1
inactive: [1] 11.8% | [2] 37.7% | [4] 42.9% | [5] 53.5% | [6] 16.1% | [7] 33% | [11] 57.2% | [12] 24.6% | [14] 19.2% | [15] 14.3% | [16] 16.6% | [17] 15.9% | [18] 13.1%
active: [3] 7.03% | [8] 2.94% | [9] 8.09% | [10] 6.34% | [13] -23%

CCCn1c(=S)sc2c1nc(C)n1c(Nc3ccccc3)nnc21
inactive: [1] 61.4% | [2] 45.9% | [3] 71.3% | [4] 107% | [5] 42.8% | [6] 89.2% | [7] 80.3% | [8] 61.5% | [9] 97.4% | [10] 85.4% | [11] 15.6% | [12] 76.2% | [13] 63.7% | [14] 104% | [15] 77% | [16] 59.1% | [17] 78.3% | [18] 96.5%

Cc1c2cc[nH]c(=O)c2c(C)c2c1[nH]c1ccc(OC(=O)c3ccccc3)cc12
active: [1] 4.29% | [6] 8.11%
inactive: [2] 40.2% | [3] 28.4% | [4] 53.1% | [5] 62.5% | [7] 30.6% | [8] 44.3% | [9] 19.3% | [10] 27.7% | [11] 10.3% | [12] 40.8% | [13] 28% | [14] 28% | [15] 20.3% | [16] 22.7% | [17] 57.7% | [18] 39%

COc1cc2c3c(c1O)-c1ccccc1[C@@H]1OC(=O)N(CC2)[C@H]31
inactive: [1] 98.2% | [2] 99.2% | [3] 97.8% | [4] 116% | [5] 105% | [6] 106% | [7] 114% | [8] 115% | [9] 102% | [10] 104% | [11] 89.6% | [12] 111% | [13] 107% | [14] 105% | [15] 90% | [16] 99.3% | [17] 96.8% | [18] 108%

COP(=O)(OC)c1nnn(-c2cccc([N+](=O)[O-])c2)c1C
inactive: [1] 104% | [2] 103% | [3] 101% | [4] 104% | [5] 103% | [6] 123% | [7] 110% | [8] 111% | [9] 102% | [10] 103% | [11] 99.4% | [12] 105% | [13] 108% | [14] 100% | [15] 97.9% | [16] 105% | [17] 110% | [18] 105%

COc1ccc(-c2cc(C(=O)N3N=C(c4ccc(N)cc4)CC3c3ccccc3)c3ccccc3n2)cc1 (stereo not drawn)
active: [13] -20%
inactive: [1] 22.6% | [2] 23.5% | [3] 47.5% | [4] 64.7% | [5] 65% | [6] 34.9% | [7] 49.5% | [8] 10.7% | [9] 36.8% | [10] 34.4% | [11] 38.2% | [12] 41.3% | [14] 23.4% | [15] 24.1% | [16] 17.8% | [17] 59.9% | [18] 25.1%

O=C(CCCCCCN1CC(=O)N2[C@@H](c3ccc(Cl)cc3)c3[nH]c4ccccc4c3C[C@H]2C1=O)NO
inactive: [1] 20.2% | [2] 22.4% | [3] 57.7% | [4] 69.9% | [5] 59.3% | [6] 82.9% | [7] 53.8% | [8] 66.7% | [9] 67.9% | [10] 93% | [11] 42.1% | [12] 77.2% | [13] 53.9% | [14] 62.9% | [15] 46.2% | [16] 38.6% | [17] 81.2% | [18] 75.1%

Cc1ccccc1CNc1c2ccccc2nc2ccccc12
inactive: [3] 21% | [4] 36.7% | [5] 32.9% | [6] 40.8% | [7] 14.8% | [8] 31.3% | [9] 35.7% | [10] 24.9% | [11] 24.6% | [12] 55.9% | [13] 23.9% | [14] 13.8% | [17] 16.2% | [18] 16.9%
active: [1] 2.71% | [2] -8.88% | [15] 6.93% | [16] 7.9%

CSCCC(NC(=O)c1ccccc1)C(=O)N/N=C1\S/C(=C/c2ccc(Cl)cc2)C(=O)N1C (stereo not drawn)
inactive: [1] 38.2% | [2] 49.9% | [3] 71.1% | [4] 94.5% | [5] 88.8% | [6] 84.5% | [7] 95.7% | [8] 108% | [9] 80.5% | [10] 96.7% | [11] 82.9% | [12] 87.3% | [13] 86.2% | [14] 93.5% | [15] 83.9% | [16] 55.2% | [17] 96.7% | [18] 88.9%

Cc1ccc(C(=O)c2ccc(CC(=O)N/N=C/c3ccc(O)cc3O)n2C)cc1
inactive: [1] 17.3% | [2] 48.4% | [3] 48.4% | [4] 63.4% | [5] 20.7% | [6] 45.1% | [7] 41.7% | [8] 37.2% | [9] 74.9% | [10] 34.6% | [11] 50.2% | [12] 50.8% | [13] 63.1% | [14] 42.2% | [15] 39.2% | [16] 34.9% | [17] 59.6% | [18] 36.1%

Cn1c(/C=C/[N+](=O)[O-])cc2ccccc21
inactive: [3] 10.8% | [5] 94.2% | [6] 82.4% | [8] 88.3% | [9] 70.2% | [10] 59.5% | [11] 37.4%
active: [1] -7.91% | [2] -17.3% | [4] 7.36% | [7] 0.609% | [12] -43.2% | [13] -21.6% | [14] -70.8% | [15] -50.5% | [16] -74% | [17] -95.1% | [18] -63.8%

Cc1ccc2nc(Cl)c(Cn3nnnc3SCc3ccccc3)cc2c1
inactive: [1] 80% | [2] 93.1% | [3] 97.3% | [4] 94.3% | [5] 86.9% | [6] 97.7% | [7] 95.4% | [8] 105% | [9] 83.1% | [10] 86.1% | [11] 84.6% | [12] 92.3% | [13] 103% | [14] 96.1% | [15] 87.9% | [16] 89.5% | [17] 111% | [18] 101%
